Screening data: PubChem BioAssay, National Center for Advancing Translational Sciences (NCATS)
DRD3 antagonist – blocks the human D3 dopamine receptor; P35462; D3R cells, DiscoveRx beta-arrestin luminescence, antagonist mode; active compounds read low; max response, negative = inhibition, %; hit rate 2.5% among 360,000; AID 652054; in the data active = max response below about -50%; inconclusive = no clear call, values can overlap the other calls; note: % is set by controls: 0 for no effect and ±100 for the full control effect
Target sequence (P35462 whole entry, looked up): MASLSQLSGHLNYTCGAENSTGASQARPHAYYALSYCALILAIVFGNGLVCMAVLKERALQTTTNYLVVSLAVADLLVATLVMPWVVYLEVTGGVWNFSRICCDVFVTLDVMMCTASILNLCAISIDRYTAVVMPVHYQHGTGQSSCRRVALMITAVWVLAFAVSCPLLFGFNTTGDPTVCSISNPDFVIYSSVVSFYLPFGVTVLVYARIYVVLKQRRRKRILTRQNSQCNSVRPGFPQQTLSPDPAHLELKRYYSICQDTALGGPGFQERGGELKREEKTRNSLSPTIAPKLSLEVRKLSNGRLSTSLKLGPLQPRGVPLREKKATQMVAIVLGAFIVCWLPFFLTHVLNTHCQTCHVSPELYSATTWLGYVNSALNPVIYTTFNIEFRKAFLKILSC
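Cells plated overnight at 1500 cells/well, then exposed to library compounds with dopamine controls for 90 minutes at 37 degrees C. DiscoveRx reagent added for 30–60 minutes at room temperature; luminescence read, quantitative HTS format.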
D3 ag – activates the human D3 dopamine receptor; P35462; max activation, %; hit rate 0.58% among 410,000; D3R DiscoveRx beta-arrestin cells, luminescence, 90 min; in the data active = max activation above about 30%; note: 0% is about no effect
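Agonist mode: compounds and dopamine controls were applied to plated cells for 90 min at 37 degrees C after an overnight attachment at 1500 cells/well. Luminescent read-out followed 30 - 60 minutes at room temperature with DiscoveRx detection reagent.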
S2 tox – reduces viability in counter-screen for ATXN expression inhibitors; S2 cells (HEK-293 line with an ATXN2-luciferase reporter) viability, CellTiter-Fluor protease fluorescence, 24 h; Potency, µM (doses to about 56.7 µM), actives largely listed as cytotoxic; hit rate 0.49% among 400,000; AID 651635; note: potency is the fitted concentration of half-maximal effect; nearly all actives have a fitted effect of over 40% in size
ATXN2 expr inh – ATXN2 expression inhibition; AID 1745845; hit rate 0.72% among 360,000; HEK-293 ATXN2-luciferase reporter, luminescence, 24 h; Potency, µM (highest dose often 57 µM), without a hit: at the top dose activity change, negative = inhibition, most hits filed as inhibitors; note: potency is the fitted concentration of half-maximal effect; % is set by controls: 0 for no effect and ±100 for the full control effect; nearly all actives have a fitted effect of over 55% in size
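ATXN2-luciferase reporter cells (luciferase flanked by upstream and downstream ATXN2 gene portions) were treated 24 h at 37 °C with compounds at up to 57 uM. SteadyGlo luminescence gave expression; GF-AFC fluorescence gave viability.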
TGFb inhibitor – TGF-b pathway inhibition | HepG2 CAGA-GFP TGF-b/SMAD3 reporter, GFP fluorescence, 18 h; TGF-beta stimulated, 500 pg/mL final | Potency, µM (doses to about 46.1 µM), without a hit: top-dose activity, negative = inhibition, usual class: inhibitors | hit rate 1.2% among 410,000; note: potency is the fitted concentration of half-maximal effect; % is set by controls: 0 for no effect and ±100 for the full control effect; nearly all actives have a fitted effect of over 65% in size
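HEPG2 CAGA-GFP cells (1000/well, DMEM with 1% FBS) were pre-incubated 2 h at 37 degrees C, given compound by pin tool, then stimulated with TGF-beta at 500 pg/mL final for 18 h before per-cell GFP fluorescence imaging.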
HepG2 viability – kills HepG2 cells in TGF-b inhibitor counter-screen; HepG2 CAGA-GFP viability, ATP luminescence, 18 h; Potency, µM (titrated, usually from 46.1 µM), for inactives: at the highest dose activity change, negative = cytotoxicity, actives largely listed as cytotoxic; hit rate 0.76% among 410,000; note: potency is the fitted concentration of half-maximal effect
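CellTiter-Glo luminescence gave cytotoxicity after 18 hours at 37 degrees C. The cells were HepG2 CAGA-GFP in 1% FBS DMEM, stimulated with 500 pg/mL TGF-beta after compound addition. %Activity was normalised to no-cell wells (complete cell-killing) and DMSO (no toxicity), and curves were fitted and classified.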
Active calls of the source: *; i = inactive; ? = inconclusive; / = no result shown. Sampled rows, rich in hits. Any-hit rate of the full collection: about 4.8%. Unless noted, calls come from the whole dose curve; as a rule, active = well fitted curve in the direction sought with a large enough effect; inconclusive = small, poorly fitted or top-dose-only effect, or another doubt; inactive = no such curve, though single readings can be large; an effect the other way counts as inactive or inconclusive.

SMILES	DRD3 antagonist	D3 ag	S2 tox	ATXN2 expr inh	TGFb inhibitor	HepG2 viability
COc1ccc(N2CCN(CC(O)COc3ccc4c(c3)CCC4)CC2)cc1 (stereo not given)	-79*	0	i	-23%	-10%	-27%
O=C(C[n+]1cccc(Cl)c1)c1ccc(O)c(O)c1	/	/	/	/	6%	6%
CC(C)C(=O)Oc1ccc(CO)cc1[C@H](CCN(C(C)C)C(C)C)c1ccccc1	/	/	/	-17%	/	/
N#CC1(c2ccccc2)CCC(NCCc2ccccc2)CC1 (stereo not given)	-54*	-18	?	/	-28%	-43%
CC(C)(C)n1ncc2c(=O)n(Cc3ccc(Cl)cc3F)cnc21	/	/	/	/	?	-32%
Cc1ccnc2c(N)cccc12	/	/	/	/	-8%	-22%
COc1ccc(N2CCN(C(=O)c3nc(-c4ccc(Cl)cc4)n4c3CCCCC4)CC2)cc1	/	7	i	-9%	-10%	3%
CC(=O)N1CCc2cc(S(=O)(=O)NCCCN3CCN(Cc4ccccc4)CC3)ccc21	?	4	i	-8%	-23%	-5%
Cc1ccc(NCCCn2cnc(C(=O)Nc3ccc(C)c(C)c3)n2)cc1C	6	-6	i	2%	-8%	2%
O=C(CCN1CCCCC1)c1ccccc1	-21	-4	i	16%	?	-9%
COc1cc(C2c3cc4c(cc3OC(NNC(N)=S)C2C)OCO4)cc(OC)c1OC (stereo not given)	-16	-4	?	4%	?	-23%
CCOC(=O)[C@H]1O[C@H]1C(=O)N[C@@H](CC(C)C)C(=O)NCCC(C)C	/	/	/	0%	/	/
CCOC(=O)CS(=O)(=O)c1nc(-c2ccc(F)cc2)cc(C(F)(F)F)n1	-64*	-23	/	?	?	-96%
COc1ccccc1-c1ccnc(-n2ncc(C(=O)NCCc3ccccn3)c2C)n1	/	/	i	/	/	/
CN1CCN(c2ccc(CNC(=O)c3cccc4c(-c5ccc(F)c(F)c5)coc34)cc2)CC1	-83*	-14	?	?	?	-114%
O=C(O)CCCCCCCCCCP(=O)(c1ccccc1)c1ccccc1	7	6	?	1%	-3%	15%
COc1ccc2cc(CNc3ccc(OC)c(OC)c3)c(=O)n(CC(=O)Nc3ccc(C)cc3)c2c1	/	1	?	0%	14%	-8%
CCN(Cc1ccccc1)S(=O)(=O)c1ccc(C(=O)N(CCCN(C)C)c2nc3cc(C)cc(C)c3s2)cc1	-14	-4	25µM*	?	?	i
Cc1ccc(CN2C(=O)C(=O)c3cc(Br)cc(C)c32)cc1	/	-19	/	?	?	-98%
CN1CCC(=C2c3ccccc3CCc3sccc32)CC1	-91*	-80	?	-20%	-11%	-33%
O=C(C=Cc1ccc(/C=C/C(=O)Nc2ccc(C3=NCCN3)cc2)cc1)Nc1ccc(C2=NCCN2)cc1	/	/	/	2%	/	/
COc1cccc2sc(N(CCCN(C)C)C(=O)c3ccc(S(=O)(=O)N4CCc5ccccc5C4)cc3)nc12	-28	-13	?	?	?	-79%
Cc1ccc(-n2nc(C(=O)O)nc2-c2ccccc2)cc1	-51*	-8	i	-3%	9%	2%
CCOC(=O)Nc1nnc(/C=C/c2ccc(OC)cc2)s1	-56*	-13	i	20%	-1%	10%
CC(CCc1ccc(O)cc1)NC(c1ccccc1)c1ccc(Cl)cc1 (stereo not given)	-1	-14	?	?	?	11µM*
SMILES	DRD3 antagonist	D3 ag	S2 tox	ATXN2 expr inh	TGFb inhibitor	HepG2 viability
O=C1C[C@@H]2c3c(cccc3CN1Cc1ccccc1F)C[C@@H](O)[C@H]2O	0	49*	i	10%	-8%	-2%
Cc1c(NS(=O)(=O)c2ccc(C(C)(C)C)cc2)c(=O)n(-c2ccccc2)n1C	/	4	i	-6%	1%	-3%
CCOc1ccc(Nc2c3ccccc3nc3ccccc23)cc1	?	-7	?	11µM*	?	-53%
COc1ccccc1N1CCN(CCN2C(=O)C3CCCN3C2=O)CC1 (stereo not given)	-59*	-34	i	-11%	-3%	14%
CC(=O)Nc1cccc(-c2ccnc3c2CC(C(=O)NCc2cccs2)O3)c1 (stereo not given)	-78*	-12	?	-1%	4%	-15%
Oc1c(Br)cc(Br)cc1/C=N/N1CCN(Cc2ccccc2)CC1	-80*	-28	i	1%	1%	-4%
COc1cccc2nc3c(C(=O)NCCN(C)C)cccc3cc12	9	-3	?	?	?	-5%
COc1cccc(-c2sc3ccccc3c2-c2ccc(OCCN3CCCC3)cc2)c1	?	-26	?	28µM*	?	20µM*
O=C(CCC(=O)N/N=C/c1ccc(Br)s1)NCc1ccccc1	13	1	i	3%	-8%	3%
C=CCC(CC=C)(CNC(=O)C(=O)Nc1cccc(C(F)(F)F)c1)c1ccccc1	/	-3	/	/	3%	0%
CCc1nc2c(OCCC3CCCCC3)cccn2c1N(C=O)Cc1ccc(OC)cc1	-77*	-12	i	?	?	20µM*
COc1cc(OC)cc(-c2c(-c3cccs3)c3cc(-c4cc(OC)c(OC)c(OC)c4)ccc3n2C)c1	33	-14	i	3%	1%	3%
COC1=C(Nc2ccc(OC)cc2)C(=O)C(OC)=C(Nc2ccc(OC)cc2)C1=O	-5	1	i	-10%	9%	3%
C(=C\c1ccnc2ccccc12)/c1ccc(N2CCN(c3ccc(/C=C/c4ccnc5ccccc45)cc3)CC2)cc1	/	/	/	/	-4%	-40%
CN(C)CCCNc1oc(-c2ccc(Cl)cc2)nc1S(=O)(=O)c1ccccc1	-73*	-29	i	?	?	-81%
Fc1ccccc1N1CCN(CCCNc2ccc3nncn3n2)CC1	-61*	46*	i	4%	1%	-5%
CC(C)c1ccc2c(c1)CC[C@H]1[C@](C)(CN)CCC[C@]21C	66	8	i	?	?	-111%
